# PubChem BioAssay (EPA / NIEHS)
# Several values for one entry are separate records, joined by “and”; a condition that tells them apart may be missing. Identical values can stand only once. Some structures have more than one record in an assay (separate samples or runs), and their calls can disagree. Activity calls are given as the source filed them. The calls were made as follows: active = hit-call score of the fitted dose curve at least 0.9, where 1 is the maximum; inactive = score below 0.9.
# How the values were obtained:
# Details in all cases: mRNA level, 48 h; actives raise or lower the signal
# [1] = read-out: Hypoxia-inducible factor 1-alpha (Homo sapiens) (UniProt Q16665); test: LTEA_HepaRG_HIF1A: Life Technologies and Expression Analysis (LTEA) Assay for Hypoxia-inducible factor 1 (HIF1A) Trancription factor using HepaRG (AID 2283503)
# Outline: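 Gain- or loss-of-signal HIF1A mRNA changes are fitted against a DMSO baseline. HepaRG cultures receive eight concentrations, highest 100 uM, for 48 h in serum-free induction medium with 0.5% DMSO.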
# [2] = read-out: 3-Hydroxy-3-Methylglutaryl-CoA Synthase 2 (HMGCS2), HMGCS2 (gene 3158); test: LTEA_HepaRG_HMGCS2: Life Technologies and Expression Analysis (LTEA) Assay for 3-Hydroxy-3-Methylglutaryl-CoA Synthase 2 (HMGCS2) using HepaRG (AID 2283504)
# Outline: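 Readout is HMGCS2 transcript by qRT-PCR, housekeeping-normalised (ACTB/GAPDH/POLR2A) and fitted bidirectionally against 0.5% DMSO. Differentiated HepaRG cells received chemicals 48 h, duplicate wells, eight half-log concentrations topping at 100 uM.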
# [3] = read-out: HGF (gene 3082); test: LTEA_HepaRG_HGF: Life Technologies and Expression Analysis (LTEA) Assay for Hepatocyte Growth Facto (HGF) using HepaRG (AID 2283505)
# Outline: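 HGF transcript was quantified by TaqMan qRT-PCR against three housekeeping genes after 48 h treatment of HepaRG cells. Exposure ran in duplicate over eight half-log steps topping at 100 uM in 0.5% DMSO vehicle.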
# [4] = read-out: Insulin Like Growth Factor 1 (IGF1), IGF1 (gene 3479); test: LTEA_HepaRG_IGF1: Life Technologies and Expression Analysis (LTEA) Assay for Insulin Like Growth Factor 1 (IGF1) using HepaRG (AID 2283506)
# Outline: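 qRT-PCR readout of IGF1 mRNA, normalized to three housekeeping genes, after 48 h chemical exposure of HepaRG cells. Concentrations: 8-point half-log series, top 100 uM, 0.5% DMSO vehicle. Gain or loss fitted against DMSO baseline.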
# [5] = read-out: Intercellular Adhesion Molecule 1 (ICAM1), ICAM1 (gene 3383); test: LTEA_HepaRG_ICAM1: Life Technologies and Expression Analysis (LTEA) Assay for Intercellular Adhesion Molecule 1 (ICAM1) using HepaRG (AID 2283507)
# Outline: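 ICAM1 transcript levels measured by qRT-PCR, normalized to three housekeeping genes (ACTB, GAPDH, POLR2A), after 48 h chemical exposure of HepaRG cells. Duplicate eight-point half-log series from 100 uM in 0.5% DMSO; gain or loss fitted against vehicle.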
# [6] = read-out: Insulin-like growth factor-binding protein 1 (IGFBP1), IGFBP1 (gene 3484); test: LTEA_HepaRG_IGFBP1: Life Technologies and Expression Analysis (LTEA) Assay for Insulin-like growth factor-binding protein 1 (IGFBP1) using HepaRG (AID 2283508)
# Outline: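 Read-out is qRT-PCR transcript level normalized to three housekeeping genes, fitted in both directions against 0.5% DMSO. Differentiated HepaRG cells received eight half-log concentrations (top 100 uM) in duplicate for 48 h in serum-free induction medium.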
# [7] = read-out: Interleukin 6 (IL6), IL6 (gene 3569); test: LTEA_HepaRG_IL6: Life Technologies and Expression Analysis (LTEA) Assay for Interleukin 6 (IL6) using HepaRG (AID 2283509)
# Outline: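 qRT-PCR read-out of IL6 transcript, normalized to three housekeeping genes, after 48 h chemical exposure of HepaRG cells; 8-point half-log series, top 100 uM, 0.5% DMSO vehicle. Bidirectional curve fitting against DMSO baseline.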
# [8] = read-out: Interleukin 6 Receptor (IL6R), IL6R (gene 3570); test: LTEA_HepaRG_IL6R: Life Technologies and Expression Analysis (LTEA) Assay for Interleukin 6 Receptor (IL6R) using HepaRG (AID 2283510)
# Outline: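 HepaRG, 48 h exposure, 8-pt half-log series, top 100 uM, 0.5% DMSO vehicle, duplicates. Read-out: TaqMan qRT-PCR of IL6R transcript, housekeeping-gene normalized. Gain or loss fitted relative to DMSO baseline.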
# [9] = read-out: Potassium channel subfamily K member 1 (KCNK1), KCNK1 (gene 3775); test: LTEA_HepaRG_KCNK1: Life Technologies and Expression Analysis (LTEA) Assay for Potassium channel subfamily K member 1 (KCNK1) using HepaRG (AID 2283511)
# Outline: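 HepaRG, 48 h exposure, 8-pt half-log series top 100 uM, 0.5% DMSO vehicle, duplicates. Readout: KCNK1 transcript by qRT-PCR (Fluidigm array), housekeeping-normalized; bidirectional curve fit relative to DMSO baseline.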
# [10] = read-out: Keratin 19 (KRT19), KRT19 (gene 3880); test: LTEA_HepaRG_KRT19: Life Technologies and Expression Analysis (LTEA) Assay for Keratin 19 (KRT19) using HepaRG (AID 2283512)
# Outline: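 KRT19 transcript measured by TaqMan qRT-PCR, referenced to three housekeeping genes, after HepaRG cells received test chemicals for 48 h. Eight half-log concentrations, top 100 uM, 0.5% DMSO vehicle; increases and decreases both fitted.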
# [11] = read-out: JUN Transcription Factor, JUN (gene 3725); test: LTEA_HepaRG_JUN: Life Technologies and Expression Analysis (LTEA) Assay for JUN Transcription Factor using HepaRG (AID 2283513)
# Outline: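 HepaRG, 48 h exposure, 8-pt half-log series top 100 uM, 0.5% DMSO, duplicate. JUN mRNA by qRT-PCR (Fluidigm), housekeeping-normalized (ACTB/GAPDH/POLR2A); bidirectional curve fit vs DMSO baseline.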
# [12] = read-out: Lipase C (LIPC), LIPC (gene 3990); test: LTEA_HepaRG_LIPC: Life Technologies and Expression Analysis (LTEA) Assay for Lipase C (LIPC) using HepaRG (AID 2283514)
# Outline: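 HepaRG, 48 h exposure, 8-pt half-log series from 100 uM in 0.5% DMSO, duplicates. Readout: LIPC mRNA by Fluidigm qRT-PCR, housekeeping-normalized (ACTB/GAPDH/POLR2A). Gain or loss fitted bidirectionally against DMSO baseline.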
# [13] = read-out: Lipoprotein lipase (LPL), LPL (gene 4023); test: LTEA_HepaRG_LPL: Life Technologies and Expression Analysis (LTEA) Assay for Lipoprotein lipase (LPL) using HepaRG (AID 2283515)
# Outline: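 HepaRG, 48 h exposure, 8-pt half-log dilutions from 100 uM, 0.5% DMSO vehicle, duplicates; qRT-PCR (Fluidigm array) of LPL mRNA vs housekeeping genes; bidirectional curve fit relative to DMSO baseline.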
# [14] = read-out: MicroRNA 122 (MIR122), gene 406906; test: LTEA_HepaRG_MIR122: Life Technologies and Expression Analysis (LTEA) Assay for MicroRNA 122 (MIR122) using HepaRG (AID 2283516); also: the transcript read is the microRNA miR-122
# Outline: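 qRT-PCR read-out (TaqMan, Fluidigm array), normalized to three housekeeping genes; HepaRG cells dosed 48 h at 8 concentrations up to 100 uM in 0.5% DMSO, duplicate; gain or loss fitted against DMSO baseline.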
# [15] = read-out: matrix metalloproteinase-10 (MMP10), MMP10 (gene 4319); test: LTEA_HepaRG_MMP10: Life Technologies and Expression Analysis (LTEA) Assay for matrix metalloproteinase-10 (MMP10) using HepaRG (AID 2283517)
# Outline: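 Transcript levels come from Fluidigm qRT-PCR normalized to three housekeeping genes, with curves fitted bidirectionally against 0.5% DMSO. Human HepaRG cells were dosed for 48 hours at concentrations up to 100 uM.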
# [16] = read-out: MYC, MYC (gene 4609); test: LTEA_HepaRG_MYC: Life Technologies and Expression Analysis (LTEA) Assay for MYC using HepaRG (AID 2283518)
# Outline: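 MYC transcript changes, up or down relative to 0.5% DMSO, from TaqMan qRT-PCR normalized to three housekeeping genes. Human HepaRG cultures received chemicals for 48 h at eight half-log concentrations up to 100 uM, in duplicate.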
# [17] = read-out: matrix metalloproteinase-3 (MMP3), MMP3 (gene 4314); test: LTEA_HepaRG_MMP3: Life Technologies and Expression Analysis (LTEA) Assay for matrix metalloproteinase-3 (MMP3) using HepaRG (AID 2283519)
# Outline: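 qRT-PCR read-out of MMP3 mRNA (normalised to three housekeeping genes) in HepaRG liver cells after 48 h chemical exposure; 8-point half-log series, top 100 uM, 0.5% DMSO vehicle. Bidirectional curve fitting against DMSO baseline.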
# [18] = read-out: Paternally Expressed 10 (PEG10), PEG10 (gene 23089); test: LTEA_HepaRG_PEG10: Life Technologies and Expression Analysis (LTEA) Assay for Paternally Expressed 10 (PEG10) using HepaRG (AID 2283520);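 as to AC50: PEG10 transcript by qRT-PCR normalised to ACTB GAPDH and POLR2A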
# Outline: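 qRT-PCR read-out: PEG10 mRNA normalised to three housekeeping genes, fitted bidirectionally against 0.5% DMSO vehicle. HepaRG cells received test chemicals for 48 h in serum-free induction medium, 8 points, top 100 uM, half-log steps.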
# [19] = read-out: Protein phosphatase 2A (PPP2R4), PTPA (gene 5524); test: LTEA_HepaRG_PPP2R4: Life Technologies and Expression Analysis (LTEA) Assay for Protein phosphatase 2A (PPP2R4) using HepaRG (AID 2283522)
# Outline: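 HepaRG, 48 h exposure, 8-pt half-log series from 100 uM, 0.5% DMSO vehicle, duplicates. Readout: PPP2R4 mRNA, Fluidigm qRT-PCR, housekeeping-normalized. Bidirectional curve fit vs DMSO baseline.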
# [20] = read-out: Nuclear factor NF-kappa-B p105 subunit (Homo sapiens) (UniProt P19838); test: LTEA_HepaRG_NFKB1: Life Technologies and Expression Analysis (LTEA) Assay for Nuclear Factor Kappa B Subunit 1 (NFKB1) using HepaRG (AID 2283521);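 as to outcome: differentiated human HepaRG liver cells in serum-free induction medium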
# Outline: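 NFKB1 transcript was measured by TaqMan qRT-PCR on Fluidigm arrays, normalised to three housekeeping genes and fitted in both directions against 0.5% DMSO. HepaRG cells were dosed in duplicate for 48 h in serum-free induction medium, eight half-log steps from 100 uM.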
# Hypoxia-inducible factor 1-alpha (Homo sapiens), sequence (Q16665 whole entry, looked up): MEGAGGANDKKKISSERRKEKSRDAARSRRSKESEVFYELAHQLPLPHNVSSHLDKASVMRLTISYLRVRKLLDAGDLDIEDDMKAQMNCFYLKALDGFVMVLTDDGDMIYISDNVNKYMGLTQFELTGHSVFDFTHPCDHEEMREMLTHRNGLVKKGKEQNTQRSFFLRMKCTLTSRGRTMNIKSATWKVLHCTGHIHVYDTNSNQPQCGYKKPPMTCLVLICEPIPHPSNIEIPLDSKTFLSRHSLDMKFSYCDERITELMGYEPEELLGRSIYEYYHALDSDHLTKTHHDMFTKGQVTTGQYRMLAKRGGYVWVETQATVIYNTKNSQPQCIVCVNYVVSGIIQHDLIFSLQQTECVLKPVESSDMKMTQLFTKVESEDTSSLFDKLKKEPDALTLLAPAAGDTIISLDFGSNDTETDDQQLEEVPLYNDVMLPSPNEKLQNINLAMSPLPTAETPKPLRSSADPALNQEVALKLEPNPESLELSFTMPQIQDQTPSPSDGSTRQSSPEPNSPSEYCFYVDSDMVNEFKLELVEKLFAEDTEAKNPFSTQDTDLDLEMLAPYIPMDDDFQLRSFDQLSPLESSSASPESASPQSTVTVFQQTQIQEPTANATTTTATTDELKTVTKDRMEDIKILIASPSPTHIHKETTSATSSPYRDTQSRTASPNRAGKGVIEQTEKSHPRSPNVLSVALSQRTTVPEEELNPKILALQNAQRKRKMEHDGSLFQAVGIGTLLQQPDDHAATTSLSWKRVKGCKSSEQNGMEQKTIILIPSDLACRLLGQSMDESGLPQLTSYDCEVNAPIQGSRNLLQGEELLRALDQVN
# Nuclear factor NF-kappa-B p105 subunit (Homo sapiens), sequence (P19838 whole entry, looked up): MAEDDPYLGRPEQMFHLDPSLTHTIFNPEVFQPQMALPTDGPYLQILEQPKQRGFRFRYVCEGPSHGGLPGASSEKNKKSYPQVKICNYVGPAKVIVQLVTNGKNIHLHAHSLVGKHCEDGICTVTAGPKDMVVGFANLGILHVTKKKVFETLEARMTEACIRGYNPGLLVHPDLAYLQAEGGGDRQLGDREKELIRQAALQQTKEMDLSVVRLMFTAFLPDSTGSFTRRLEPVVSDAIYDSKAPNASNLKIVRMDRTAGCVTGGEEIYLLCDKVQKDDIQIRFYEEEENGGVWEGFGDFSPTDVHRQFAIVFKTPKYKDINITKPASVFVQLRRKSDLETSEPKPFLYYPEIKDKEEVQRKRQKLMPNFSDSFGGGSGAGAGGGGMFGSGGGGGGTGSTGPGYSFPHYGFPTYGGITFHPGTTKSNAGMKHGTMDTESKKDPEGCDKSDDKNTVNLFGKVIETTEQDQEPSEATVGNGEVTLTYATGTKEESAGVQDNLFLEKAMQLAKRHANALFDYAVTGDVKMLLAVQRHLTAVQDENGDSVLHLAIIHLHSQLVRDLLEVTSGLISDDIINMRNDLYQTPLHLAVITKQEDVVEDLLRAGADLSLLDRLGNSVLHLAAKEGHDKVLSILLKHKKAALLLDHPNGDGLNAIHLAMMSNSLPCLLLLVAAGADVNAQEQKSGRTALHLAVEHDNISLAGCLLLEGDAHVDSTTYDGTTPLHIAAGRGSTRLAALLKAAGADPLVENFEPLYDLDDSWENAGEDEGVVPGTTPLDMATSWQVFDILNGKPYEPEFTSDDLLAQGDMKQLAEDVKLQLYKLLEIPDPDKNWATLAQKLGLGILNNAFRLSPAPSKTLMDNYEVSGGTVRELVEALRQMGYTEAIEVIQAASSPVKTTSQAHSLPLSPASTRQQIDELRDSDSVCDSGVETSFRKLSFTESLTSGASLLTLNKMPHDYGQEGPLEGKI
smiles,measurement,setting,value
C[C@H]1[C@H](c2ccc(Cl)cc2)SC(=O)N1C(=O)NC1CCCCC1,outcome,[1],inactive
same,AC50,[2],38.2 µM (active)
same,outcome,[3],inactive
same,AC50,[4],40.1 µM (active)
same,AC50,[5],81.3 µM (active)
same,AC50,[6],75.4 µM (active)
same,AC50,[7],77.7 µM (active)
same,outcome,[8],inactive
same,outcome,[9],inactive
same,AC50,[10],50 µM (active)
same,outcome,[11],inactive
same,AC50,[12],36.5 µM (active)
same,AC50,[13],60.7 µM (active)
same,AC50,[14],60 µM (active)
same,AC50,[15],79.5 µM (active)
same,AC50,[16],71.1 µM (active)
same,outcome,[17],inactive
same,AC50,[18],12.8 µM (active)
same,AC50,[19],50 µM (active)
COP(=S)(OC)Oc1ccc([N+](=O)[O-])cc1,outcome,[1],inactive
same,outcome,[2],inactive
same,outcome,[3],inactive
same,outcome,[4],inactive
same,outcome,[5],inactive
same,outcome,[6],inactive
same,outcome,[7],inactive
same,outcome,[9],inactive
same,outcome,[10],inactive
same,outcome,[11],inactive
same,outcome,[12],inactive
same,outcome,[13],inactive
same,outcome,[14],inactive
same,outcome,[15],inactive
same,outcome,[16],inactive
same,outcome,[17],inactive
same,outcome,[18],inactive
same,outcome,[20],inactive
same,outcome,[19],inactive
Oc1ccc(Cl)cc1Cc1ccccc1,outcome,[1],inactive
same,AC50,[2],76.8 µM (active)
same,outcome,[2],inactive
same,AC50,[3],83.5 µM (active)
same,outcome,[3],inactive
same,outcome,[4],inactive
same,outcome,[5],inactive
same,AC50,[6],75.2 µM (active) and 88.5 µM (active)
same,outcome,[6],inactive
same,outcome,[7],inactive
same,outcome,[9],inactive
same,AC50,[10],50.5 µM (active)
same,outcome,[10],inactive
same,outcome,[11],inactive
same,AC50,[12],80.2 µM (active)
same,outcome,[12],inactive
same,AC50,[13],82.2 µM (active) and 89.3 µM (active)
same,outcome,[13],inactive
same,AC50,[14],82.4 µM (active)
same,outcome,[14],inactive
same,outcome,[15],inactive
same,outcome,[16],inactive
same,outcome,[17],inactive
same,AC50,[18],89 µM (active) and 77.3 µM (active) and 78.6 µM (active)
same,AC50,[20],15.7 µM (active)
same,outcome,[20],inactive
same,outcome,[19],inactive
Oc1cc(Cl)ccc1Oc1ccc(Cl)cc1Cl,AC50,[1],79 µM (active)
same,outcome,[1],inactive
same,AC50,[2],82.8 µM (active)
same,outcome,[2],inactive
same,AC50,[3],51 µM (active)
same,outcome,[3],inactive
same,AC50,[4],69 µM (active)
same,outcome,[4],inactive
same,outcome,[5],inactive
same,AC50,[6],71.9 µM (active)
same,outcome,[6],inactive
same,AC50,[7],81.3 µM (active)
same,outcome,[7],inactive
same,outcome,[9],inactive
same,AC50,[10],69 µM (active)
same,outcome,[10],inactive
same,outcome,[11],inactive
same,AC50,[12],78.7 µM (active)
same,outcome,[12],inactive
same,AC50,[13],86.4 nM (active) and 51 µM (active)
same,outcome,[13],inactive
same,AC50,[14],82.3 µM (active)
same,outcome,[14],inactive
same,AC50,[15],89 µM (active)
same,outcome,[15],inactive
same,AC50,[16],83.5 µM (active)
same,outcome,[16],inactive
same,AC50,[17],51 µM (active)
same,outcome,[17],inactive
same,AC50,[18],51 µM (active)
